Results from PubChem BioAssay.

Experiment: small-molecule microarray binders of probe aCHRDL2, primary screen, biochemical, biotinylated probe, 635/667 nm fluorescence (AID 1100)
Details: higher = more signal
Compound `CCOC(=O)C[C@H]1[C@H](OC(=O)c2ccc(-c3ccccc3)cc2)[C@@H](NC(=O)Cc2ccc(OC)cc2)c2cc(OCCCO)ccc2N1C(=O)c1ccc2ccccc2n1` has a composite z-score of 0.294. With `C=CC[C@@]1(C(=O)NCC(O)CO)N=C(c2ccc(OCCCO)cc2)O[C@@H]1c1ccccc1N=[N+]=[N-]` (stereo partly specified) the composite z-score was 1.12. With `CCCCC=C[C@@H](NC(=O)c1ccco1)c1ccccc1` the composite z-score was 0.557. Work on `CC(C)(C)OC(=O)CC[C@@]1(C(=O)NCCN2CCOCC2)N=C(c2ccc(OCCCO)cc2)O[C@@H]1c1ccccc1` yielded a composite z-score of 1.11. Compound `CC(C)(C)N1CC=CC23O[C@@H]4C=CCOC(=O)[C@@H]4[C@H]2C(=O)N(CCCCCO)[C@@H]3C1=O` (stereo partly specified) has a composite z-score of 0.0408. For `COc1ccc(C(O)C2C=CC3C(=O)N(c4ccccc4)C(=O)C3N2Nc2ccc([N+](=O)[O-])cc2)cc1OCc1ccccc1` (stereo unspecified), the composite z-score was 1.15. Compound `CN(C)C(=O)[C@]1(CCC(=O)OC(C)(C)C)N=C(c2ccc(OCCCO)cc2)O[C@@H]1c1ccccc1N=[N+]=[N-]` has a composite z-score of 0.863. With `O=C1OCC=C[C@H]2OC34C=CCN(c5ccc6ccccc6c5)C(=O)[C@H]3N(CCCO)C(=O)[C@@H]4[C@@H]12` (stereo partly specified) the composite z-score was 0.899. In the case of `COC(=O)c1c(CC[C@@H](CO)NC(=O)N[C@@H](Cc2ccccc2)Cn2cc(C3(O)CCCCC3)nn2)oc(C(C)=O)c1C(=O)OC`, the composite z-score is reported as -0.328. Compound `C=CCOC(=O)[C@H]1[C@@H]2C(=O)O[C@@H](c3ccccc3)[C@@H](c3ccccc3)N2[C@@H](c2ccc(OCCOC(=O)[C@@H]3C[C@@H]4C(=O)NCC(=O)N4[C@@H]3c3ccc(O)cc3)cc2)[C@]12C(=O)Nc1ccccc12` has a composite z-score of -0.167. Compound `[N-]=[N+]=NCc1ccccc1[C@H]1OC(c2ccc(OCCCO)cc2)=N[C@@]1(CCS(=O)(=O)c1ccccc1)C(=O)N1CCOCC1` has a composite z-score of 1.31. With `N[C@@H](Cc1ccccc1)Cn1cc(-c2ccccc2)nn1` the composite z-score was 0.932. With `CC(C)CNC(=O)[C@@]1(c2ccc([N+](=O)[O-])cc2)CC(=O)N(CC23CC4CC(CC(C4)C2)C3)[C@@H]1c1ccc(CO)cc1I` the composite z-score was 0.0793. Compound `O=C(CCN1CCOCC1)c1cccc(O)c1` has a composite z-score of -0.399. `COC(=O)C(CC#Cc1ccc2c(c1)[C@]1(C(=O)N2)[C@H](c2ccc(OCCO)cc2)N2[C@H](c3ccccc3)[C@H](c3ccccc3)OC(=O)[C@H]2[C@@H]1C(=O)NC[C@H](O)c1ccccc1)C(=O)OC` gave a composite z-score of 0.473. In the case of `C#CCN(C(/C=C/c1ccccc1)CO)C(C(=O)O)c1ccccc1` (stereo unspecified), the composite z-score is reported as -0.447. Compound `COc1ccc(C(=O)Nc2cccc(CN3C(=O)[C@@]4(O[C@@H](CCn5cc(CCO)nn5)[C@H]([Si](C)(C)c5ccc(OC)cc5)[C@H]4C)c4ccccc43)c2)cc1` has a composite z-score of 0.124. Work on `O=C(CS)NCCCCCCNC(=O)[C@@H]1C[C@@H]2C(=O)N3CCC[C@H]3C(=O)N2[C@@H]1c1ccc(O)cc1` yielded a composite z-score of 0.597. With `CCCNC(=O)[C@@]1(c2ccc([N+](=O)[O-])cc2)CC(=O)N(CC23CC4CC(CC(C4)C2)C3)[C@@H]1c1ccc(CO)cc1` the composite z-score was -0.0905. `CC(C)c1ccc(NN2C(C(O)c3c(F)cccc3Cl)C=CC3C(=O)N(c4ccccc4)C(=O)C32)cc1` (stereo unspecified) gave a composite z-score of 1.13. `COc1ccc([Si](C)(C)[C@@H]2[C@@H](CCn3cc([C@H](O)c4ccccc4)nn3)O[C@]3(C(=O)N(Cc4ccc(N5C(=O)c6cccc7cccc5c67)cc4)c4ccccc43)[C@H]2C)cc1` gave a composite z-score of -0.0017. Compound `[N-]=[N+]=Nc1ccccc1C[C@]1(C(=O)NCCN2CCOCC2)N=C(c2ccc(OCCCO)cc2)O[C@H]1c1ccccc1` has a composite z-score of 0.273. Work on `COC(=O)C[C@@H]1C[C@H](C)[C@]2(O1)C(=O)N(Cc1ccccc1)c1ccc(NC(C)=O)cc12` yielded a composite z-score of -0.448. Work on `Cc1ccc([C@H]2C(C(=O)O)=C[C@@H](C)N2S(=O)(=O)c2ccc(C)cc2)cc1` yielded a composite z-score of 0.841. With `O=C1O[C@H](c2ccccc2)[C@H](c2ccccc2)N2[C@H]1[C@@H](C(=O)O)[C@]1(C(=O)Nc3ccc(C#CC4=CCCCC4)cc31)[C@H]2c1ccc(OCCO)cc1` the composite z-score was -0.701. In the case of `C=CC(=C)C1=CCO[C@@H]1[C@H]1CCCN1S(=O)(=O)c1ccccc1[N+](=O)[O-]`, the composite z-score is reported as -0.268. `CCC(CC)C(O)C1C=CC2C(=O)N(c3ccccc3)C(=O)C2N1Nc1ccc(C#N)cc1` (stereo unspecified) showed a composite z-score of 0.705. In the case of `CC(C)N1C(=O)c2ccccc2[C@@H](C(=O)NCCCN(C)C)[C@@H]1c1ccc(CO)cc1`, the composite z-score is reported as 1.01. `COC(=O)[C@@]1(Cc2ccc(F)cc2)[C@H]2c3cc(C(=O)N4CCCC4)n(Cc4cccc5ccccc45)c3C[C@H]2CN1C(=O)c1ccccc1` gave a composite z-score of 0.854. Compound `CCOC(=O)[C@H]1C/C=C/C[C@H](C(=O)OCC)C(=O)O[C@H]2[C@@H](OC)O[C@H](CO)[C@@H](OC(=O)Nc3ccc4c(c3)OCO4)[C@@H]2OC1=O` has a composite z-score of 0.0193. Compound `COCC(=C=CC[C@@H](O)c1ccc(CO)o1)CCO` has a composite z-score of -0.181. `Cc1cc(C)c(C(O)C2C=CC3C(=O)N(c4ccccc4)C(=O)C3N2Nc2ccc(C#N)cc2)c(C)c1` (stereo unspecified) showed a composite z-score of 1.24. `COc1ccc(C#Cc2ccc3c(c2)[C@]2(C(=O)N3)[C@H](c3ccc(O)cc3)N3[C@H](c4ccccc4)[C@H](c4ccccc4)OC(=O)[C@H]3[C@@H]2C(=O)N2CCCCCCC2)cc1` gave a composite z-score of 1.52. Work on `O=C1C2C=CC(C(O)c3ccc(F)cc3)N(Nc3ccccc3)C2C(=O)N1c1ccccc1` (stereo unspecified) yielded a composite z-score of 0.794. With `COc1cc2c(cc1OC)CN(C(=O)[C@@H]1[C@H]3C(=O)O[C@H](c4ccccc4)[C@H](c4ccccc4)N3[C@H](c3ccccc3OCCO)[C@@]13C(=O)Nc1ccc(C#CCNC(N)=O)cc13)CC2` the composite z-score was 0.281. `Cc1ccc(F)cc1S(=O)(=O)N[C@@H]1CCN(Cc2ccc(-c3ccccc3)cc2)C1` gave a composite z-score of -0.318.
